Source: PubChem BioAssay (NCI)
Compounds without any hit were thinned out: in the full panel of roughly 83,000, 20% have a hit.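 How to read the values: 0–100, growth inhibition (40 = 60% inhibited); 0, no net growth; -100 to 0, cell death (-40 = 40% of starting cells died; -100 = all dead).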 Unmarked numbers belong to inactive results. Calls of active or inactive are those of the source. How the source made its calls: active means growth percent below 10; inactive means the rest.

Tests used:
Assay in all cases: NCI-60 one-dose screen, 48 h (100 = growth as untreated, 0 = no growth, -100 = all killed)
Settings in all cases: 10 µM unless noted
RPMI-8226 leukemia = tested on: RPMI-8226 leukemia
OVCAR-5 ovarian = tested on: OVCAR-5 ovarian
OVCAR-4 ovarian = tested on: OVCAR-4 ovarian
SK-OV-3 ovarian = tested on: SK-OV-3 ovarian
IGROV1 ovarian = tested on: IGROV1 ovarian
OVCAR-3 ovarian = tested on: OVCAR-3 ovarian
HS 578T breast = tested on: HS 578T breast
NCI/ADR-RES ovarian = tested on: NCI/ADR-RES ovarian
T-47D breast = tested on: T-47D breast
BT-549 breast = tested on: BT-549 breast
MDA-MB-435 melanoma = tested on: MDA-MB-435 melanoma
SW-620 colon = tested on: SW-620 colon
MCF7 breast = tested on: MCF7 breast
HCT-116 colon = tested on: HCT-116 colon
HCC-2998 colon = tested on: HCC-2998 colon
KM12 colon = tested on: KM12 colon
OVCAR-8 ovarian = tested on: OVCAR-8 ovarian

Row | Structure (SMILES) | growth (RPMI-8226 leukemia) | growth (OVCAR-5 ovarian) | growth (OVCAR-4 ovarian) | growth (SK-OV-3 ovarian) | growth (IGROV1 ovarian) | growth (OVCAR-3 ovarian) | growth (HS 578T breast) | growth (NCI/ADR-RES ovarian) | growth (T-47D breast) | growth (BT-549 breast) | growth (MDA-MB-435 melanoma) | growth (SW-620 colon) | growth (MCF7 breast) | growth (HCT-116 colon) | growth (HCC-2998 colon) | growth (KM12 colon) | growth (OVCAR-8 ovarian) [%]
1 | Oc1ccc(CNNc2ccnc3c(O)cccc23)c2cccnc12 | 22.2% | 59.1% | 34.4% | 27.6% | 35.1% | 37.8% | 47.7% | 6.61% (active) | 29.6% | 37.1% | 38.1% | 27.9% | 11.2% | 27.3% | 35.7% | 22.9% | –
2 | COc1ccc2c(c1)Oc1nc(N)c(C#N)c(N)c1C2Sc1ccc(SC)cc1 (configuration not stated) | 2.48% (active) | 112% | 37.2% | 94.4% | 0.493% (active) | -63.3% (active) | 67.7% | 62.9% | -7.13% (active) | 38.9% | 24.2% | -8.99% (active) | -20.7% (active) | 10.2% | 58.9% | 53.3% | –
3 | N#CC(C#N)=C1NC(c2ccccc2)=C(c2ccccc2)C(c2ccccc2Cl)=C1C#N | 113% | 105% | 117% | 103% | 108% | 108% | 120% | 96% | 102% | 86.2% | 114% | 110% | 97.1% | 94.1% | 99.5% | 113% | –
4 | c1cc(CNC23CC4CC(CC(C4)C2)C3)cc(C[N+](Cc2cccc(CNC34CC5CC(CC(C5)C3)C4)c2)(Cc2cccc(CNC34CC5CC(CC(C5)C3)C4)c2)Cc2cccc(CNC34CC5CC(CC(C5)C3)C4)c2)c1 (configuration not stated) | -11.6% [42 µM] (active) | 7.78% [42 µM] (active) | 29.5% [42 µM] | 61.9% [42 µM] | 10.9% [42 µM] | -26.9% [42 µM] (active) | 58.2% [42 µM] | 21.5% [42 µM] | 24% [42 µM] | 24.5% [42 µM] | 11.3% [42 µM] | 20.6% [42 µM] | 2.14% [42 µM] (active) | -3.55% [42 µM] (active) | 34.3% [42 µM] | 25.8% [42 µM] | –
5 | CC(C)(C)CC(C)(C)Cc1ccc(OCCOCC[N+](C)(C)Cc2ccccc2)cc1 | -53.4% (active) | 74% | 7.03% (active) | 46.9% | -16.7% (active) | 0.137% (active) | 26.3% | 99.9% | 0.793% (active) | -16% (active) | -23.9% (active) | 30.2% | 12.9% | 20.8% | – | -52.6% (active) | –
6 | COc1cc(NC(=O)COc2cc(C)nc3ccc(OC)cc23)cc(OC)c1 | 81.3% | 107% | 99% | 96.3% | 104% | 98.9% | 95.1% | 86.6% | 95.8% | 85.5% | 100% | 99.7% | 86.8% | 90.2% | 101% | 96.8% | –
7 | CN(C)CSc1nc2ccccc2s1 | 98.7% | 93.6% | 102% | 84.7% | 83.7% | 99.9% | 116% | 102% | 86.7% | 81.1% | 99.9% | 104% | 87.3% | 89.7% | 97.7% | 98.3% | –
8 | COCCc1n(Cc2ccc3ccccc3c2)c2ccccc2[n+]1Cc1ccc2ccccc2c1 | -52.7% (active) | -2.95% (active) | -4.37% (active) | -14.6% (active) | -63.4% (active) | -72.8% (active) | -6.4% (active) | 84.4% | -16.7% (active) | -48.5% (active) | -87.5% (active) | -73.7% (active) | -68.1% (active) | -81.2% (active) | -78.1% (active) | -86.2% (active) | –
9 | COC(=O)c1cncc(C(=O)Nc2ccc(-n3cnc4ccccc43)cc2)c1 | 74.5% | 101% | 107% | 108% | 90.5% | 108% | 107% | 94.9% | 74.8% | 96.1% | 105% | 112% | 84.7% | 103% | 116% | 88.4% | –
10 | Cc1nc2sc(C(=O)Nc3ccccc3)c(N)c2cc1C(C)O (configuration not stated) | 16.9% | 51.3% | 64.5% | 31% | 40.2% | 21.8% | – | 15.4% | 44.6% | 74.3% | -41.1% (active) | 26.4% | 16.7% | 30.2% | 46.8% | 26.1% | –
11 | O=c1cc(/C=N\Nc2nc(-c3ccc(Cl)cc3Cl)cs2)c2cc(Cl)ccc2o1 | 90.8% | 96.9% | 85.3% | 81.8% | 79.8% | 101% | 101% | 98.1% | 69.7% | 96.7% | 105% | 104% | 78.2% | 80% | 105% | 94.3% | –
12 | COc1cc(C2=NN(C(C)=O)C(c3cccc(Nc4ccnc5cc(C(F)(F)F)ccc45)c3)C2)cc(OC)c1OC (configuration not stated) | – | 82.7% | 52% | 69.3% | 62.4% | 61.2% | 76.6% | 53% | 40.2% | 46.2% | 56.6% | 66.1% | 37.9% | 48.4% | 72.2% | 64.8% | 56.1
13 | CC(=O)Nc1ccc2c(c1)Cc1cc(F)ccc1-2 | 93.6% | 106% | 109% | 106% | 92.8% | 98.6% | 103% | 97.5% | 82.8% | 93.8% | 107% | 105% | 82.2% | 102% | – | 95.6% | –
14 | N#Cc1c(-c2ccc(F)cc2)nc(N/N=C/c2c[nH]c3ccccc23)nc1N1CCOCC1 | 33.5% | 94.8% | 80.4% | 92.6% | 65.1% | 65.9% | 34.4% | 61% | 76.4% | 75.5% | 77.2% | 7.62% (active) | 51.5% | 44.3% | 59% | 40% | –
15 | COc1ccc(-n2nc(C(=O)NCC(=O)O)nc2-c2ccccc2)cc1 | 112% | 100% | 111% | 111% | 105% | 116% | 115% | 118% | 104% | 94.2% | 111% | 112% | 98.2% | 101% | 118% | 108% | –
